# Shown are actives, neighbours in structure and some others; about 6.2% of the full set was active somewhere.
# HT1080-NT tox: kills 2HG-producing HT-1080-NT fibrosarcoma cells | HT-1080-NT fibrosarcoma viability, CellTiter-Glo ATP luminescence, 48 h | Potency, µM (doses to about 46.1 µM), for the others: top-dose activity, negative = less viability, hits mostly cytotoxic | 360,000 compounds, 1.6% hits | AID 686970;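 further: NT is the 2HG producing partner of a matched IDH1 knockdown line; 0% = DMSO-treated cells and -100% = media-only wells without cells; nearly all actives have a fitted effect of over 55% in size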
#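 750 cells/well, RPMI + 5% FBS; 2 h settle, compound pin-transfer, 48 h at 37 degrees C. CellTiter-Glo 10 min RT, luminescence. Normalized to DMSO and media-only wells.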
# ATXN2 expr inh: reduces ATXN2 reporter expression in HEK-293 cells. HEK-293 ATXN2-luciferase reporter, luminescence, 24 h. Potency, µM (top dose mostly 57 µM), inactives show at the highest dose activity change, negative = inhibition, actives largely listed as inhibitors. 360,000 compounds, 0.72% hits. AID 1745845; further: on the % scale 0 is the no-effect control and ±100 the full control effect; nearly all actives have a fitted effect of over 55% in size
#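 ATXN2-luciferase reporter cells (luciferase flanked by upstream and downstream ATXN2 gene portions) were treated 24 h at 37 °C with compounds at up to 57 uM. SteadyGlo luminescence gave expression; GF-AFC fluorescence gave viability.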
# KB-V1 MDR tox: kills drug-selected multidrug resistant KB-V1 cells; 400,000 compounds, 3.4% hits; Potency, µM (top dose mostly 46.1 µM), actives largely listed as cytotoxic; KB-V1 MDR cells viability, CellTiter-Glo, 72 h; AID 1347076; further: on the % scale 0 is the no-effect control and ±100 the full control effect; nearly all actives have a fitted effect of over 60% in size
#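 Following 72 h at 37 degrees C with compound, KB-V1 cell viability was read by CellTiter-Glo luminescence, medium being phenol-red-free DMEM plus 10% FBS; concentration-response parameters came from normalized, curve-fitted qHTS data.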
# KB-3-1 cytotox: KB-3-1 parental cell cytotoxicity. KB-3-1 viability, CellTiter-Glo ATP luminescence, 72 h. Potency, µM (top dose mostly 46.1 µM), usual class: cytotoxic. 400,000 compounds, 1.4% hits. AID 1347075; further: on the % scale 0 is the no-effect control and ±100 the full control effect; nearly all actives have a fitted effect of over 60% in size
#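 Parental KB-3-1 viability, qHTS format: 72 h compound exposure, 37 °C; CellTiter-Glo; media-only wells and DMSO plates as controls; concentration-effect fits on corrected data.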
# HT1080 IDH1KD tx: kills HT-1080 cells with IDH1 knockdown; HT-1080 IDH1 knockdown viability, ATP luminescence, 48 h; Potency, µM (highest dose often 46.1 µM), for inactives: top-dose activity, negative = toxicity, hits mostly cytotoxic; 360,000 compounds, 2% hits;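 further: 0% = DMSO wells and -100% = cell-free medium wells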
#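 Viability of IDH1-knockdown HT-1080 fibrosarcoma cells was assessed by CellTiter-Glo after 48 h at 37 °C with titrated compound; concentration-effect curves were classified by fit quality and response size.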
# S2 tox: cell viability loss in ATXN counter-screen; Potency, µM (doses to about 56.7 µM), most hits filed as cytotoxic; 400,000 compounds, 0.49% hits; S2 cells (HEK-293 line with an ATXN2-luciferase reporter) viability, CellTiter-Fluor protease fluorescence, 24 h; further: nearly all actives have a fitted effect of over 40% in size
# Numbers without * were called inactive; i = inactive; ? = inconclusive; . = not tested or not shown. The call rests on the fitted dose curve; in most records, active means well fitted curve in the direction sought with a large enough effect; inconclusive means small, poorly fitted or top-dose-only effect, or another doubt; inactive means no such curve, though single readings can be large; an effect the other way counts as inactive or inconclusive. Potency means the concentration at half of the fitted maximal effect.
SMILES,HT1080-NT tox,ATXN2 expr inh,KB-V1 MDR tox,KB-3-1 cytotox,HT1080 IDH1KD tx,S2 tox
CC1=C(CC[C@@H](C)CO)OC2CC3C4CCC5CC(O)CCC5(C)C4CC(=O)C3(C)C12 (stereo not given in full),-18%,25µM*,?,i,-9%,?
COc1ccc(NC(=O)C2(C)Cc3c(-c4cccc(NC(C)=O)c4)ccnc3O2)cn1 (stereo not given),?,-16%,i,2.1µM*,?,?
COc1cc(C2CC(=O)Nc3cc(C)c(C)cc32)cc(OC)c1OC (stereo not given),?,-20%,16µM*,9.2µM*,?,i
O=C(/C=C\c1ccco1)Nc1ccc(N2CCN(C(=O)c3ccccc3)CC2)cc1,-1%,1%,23µM*,i,-1%,i
COC(=O)c1ccc(Cl)cc1NC(=O)N(Cc1ccc(C)o1)C1CCN(C(C)=O)CC1,.,-17%,i,i,.,?
CC1=C(C(=O)OC2CCCCCC2)C(c2cccc(Cl)c2)CC(=O)N1 (stereo not given),.,-29%,i,?,.,i
O=C1C=CC(=O)N1CCNc1ncc(C(F)(F)F)cc1Cl,?,25µM*,?,?,23µM*,.
Cc1cc(C(=O)CSc2nnnn2-c2ccccc2)c(C)n1-c1ccc2c(c1)OCO2,-10%,-7%,7.3µM*,?,-20%,i
O=C1C2C3C=CC(C3)C2C(=O)N1c1ccc2c(c1)CCC2 (stereo not given),1%,6%,18µM*,i,1%,i
COc1ccc(-c2ccc3[nH]c4c(c3c2)CCN2C[C@@H]([C@H](C)O)[C@@H](N(C)C(=O)Nc3cc(Cl)cc(Cl)c3)C[C@@H]42)cc1,?,-1%,?,i,21µM*,.
Cc1ccc(N(CC(=O)NCCc2ccc(F)cc2)S(=O)(=O)c2ccc(Cl)c([N+](=O)[O-])c2)c(C)c1,?,?,i,?,21µM*,?
COc1ccc(CN2C(=O)CCC2(C)C(=O)NC2CCCCCC2)cc1 (stereo not given),1%,-2%,15µM*,i,7%,i
COc1ccc(-c2nn(-c3cccc([N+](=O)[O-])c3)c3c2cnc2cc4c(cc23)OCO4)cc1,.,4%,i,i,.,i
CCCN1CCN(CCCNC(=O)Cn2c(-c3cccs3)cc3ccccc32)CC1,.,-14%,i,?,.,i
NC(=O)CCCn1c(C(=O)c2ccc(Cl)cc2)c2ccc([N+](=O)[O-])cc2[n+]1[O-],-25%,?,?,?,-12%,18µM*
COC(=O)c1ccc2nc(-c3ccco3)c(Cc3ccc(C)cc3)n2c1,?,15%,i,i,?,i
COCCN(CC(=O)Nc1cccc(C)c1C)C(=O)c1ccc(S(=O)(=O)N2CCOCC2)cc1,5%,8%,?,i,2%,i
COc1ccc(/C=N/Nc2nncn2N)cc1Br,16µM*,-19%,i,i,?,i
CCN(C(=O)c1cc2c(Cl)nc3ccccc3c2s1)c1cccc(Cl)c1,.,8%,i,i,.,i
O=[N+]([O-])c1cc(Cl)ccc1NCCc1ccccn1,-16%,22%,i,i,0%,i
CCOc1ccccc1NC(=O)COc1cccc2c(=O)n(CCOC)ccc12,.,-4%,?,i,.,i
CCN(CC)c1ccc(/C=N/Nc2nc3ccccc3[nH]2)c(O)c1,8.2µM*,?,i,?,6.5µM*,5µM*
O=C(Cc1ccccc1)Nn1c(-c2ccccc2)nc2ccccc2c1=O,0%,11%,18µM*,i,15%,i
Cc1ccc(OCCNCc2ccccc2)c(C)c1,-13%,-1%,?,i,-6%,i
CCNC(=O)c1cc2c(c(-c3cccc(-c4ccccc4F)c3)n1)[C@H](CCO)N(C(=O)CC)C2,?,?,18µM*,?,?,i
SMILES,HT1080-NT tox,ATXN2 expr inh,KB-V1 MDR tox,KB-3-1 cytotox,HT1080 IDH1KD tx,S2 tox
CC(C)c1ccc(C(=O)N2CCCC(c3cc(C(=O)Nc4ccccc4Cl)no3)C2)cc1 (stereo not given),22%,-9%,?,18µM*,1%,i
CCOC(=O)N1CCC(N2CCN(S(=O)(=O)c3ccc4ccccc4c3)CC2)CC1,-21%,-10%,2.6µM*,i,-15%,i
O=[N+]([O-])c1ccc(NC(=S)N2CCc3ccccc3C2)cc1,-4%,4%,23µM*,i,7%,?
CCc1ccc(OCc2cc(=O)n3c4c(sc3n2)CCCC4)cc1,.,5%,i,i,.,i
Cn1cccc1C(=O)N1CCN(c2cccc(C(F)(F)F)c2)CC1,4%,-17%,15µM*,i,10%,?
COc1ccc(C2Nc3ccccc3C(=O)N2c2ccc(F)cc2)cc1CSc1ccccn1 (stereo not given),-4%,3%,i,i,1%,i
CCc1nc2cc(C(=O)N3CCC[C@H]3CO)cc(NC(=O)c3ccccc3OC)c2n1C,.,.,.,.,.,i
CC(C)OCCCNC(=O)c1c(N)n(/N=C/c2cccs2)c2nc3ccccc3nc12,17%,2%,?,i,5%,i
CN(CC(=O)Nc1ccccc1Cl)C(=O)c1cccc(S(=O)(=O)N2CCN(c3ccccc3)CC2)c1,-9%,-29%,i,i,-20%,i
CCS(=O)(=O)c1nc(S(=O)(=O)c2ccc(C)cc2)c(NCc2ccccc2Cl)s1,.,5%,i,i,.,i
COC(=O)Cn1c(=O)c(C(=O)CCl)c(N)n(Cc2ccccc2)c1=O,8%,.,?,13µM*,11%,i
COc1ccc(C(C(=O)NC2CCCCC2)N(Cc2ccco2)C(=O)c2snc(C(N)=O)c2N)cc1 (stereo not given),-3%,-36%,16µM*,?,-1%,i
CNC(C)[C@@H]1CC[C@@H](N)[C@@H](O[C@H]2[C@H](O)[C@@H](O[C@H]3OC[C@](C)(O)[C@H](NC)[C@H]3O)[C@H](N)C[C@@H]2N)O1 (stereo not given in full),.,.,.,.,.,i
Cc1ccc(-c2cn3cccnc3n2)cc1NC(=O)c1c(-c2ccccc2Cl)noc1C,-27%,-16%,4.6µM*,12µM*,-30%,i
C=CCN(CC=C)S(=O)(=O)c1ccc(NC(=S)NC(=O)c2ccc(-c3ccccc3)cc2)cc1,0%,-9%,?,?,-11%,i
CCC1(C2CCN(C(=O)c3ccc(C)cc3C)CC2)NC(=O)N(CCc2scnc2C)C1=O (stereo not given),.,.,.,.,.,i

# High-throughput results (PubChem)
